The results in this text go back to PubChem BioAssay AID1626 (SRMLSC, 2009).

The structures appear in SMILES notation. Hit rate of the full screen: of about 220,000 compounds, about 2,000 (0.91%) were called active. Another 2% or so got no clear call; they are omitted. No stated cut-off is given here; in the data, inconclusive means inhibition above about 80% without an active follow-up result; inactive means below that; test concentration not stated here. Not all results are given here. Measured potencies and affinities stand elsewhere.

The test is described as follows: M. tuberculosis H37Rv growth inhibitors, H37Rv strain (AID 1626).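 Further: bacteria incubated seven days before Alamar blue readout; 0% = bacteria only wells and 100% = bacteria with antibiotic wells.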 The following applies: hits give high values, concentration not given here.
The term inhibition denotes the relative decrease from the control value, in per cent. Take `COc1ccc(NC(=S)Nc2ccccc2F)c(OC)c1`: the inhibition was -4.54% (inactive).

As for `COC(=O)c1ccccc1NC(=O)C1CCCN(S(=O)(=O)c2ccc(OC)cc2)C1` (stereo unspecified), the inhibition was 5.41% (inactive).

As to `O=C(/C=C/c1ccccc1Cl)NCc1cccs1`, the inhibition was 2.96% (inactive).

For `O=C1CC(SCc2nc3ccccc3[nH]2)C(=O)N1c1ccc(F)c(Cl)c1` (stereo unspecified), the inhibition was -2.51% (inactive).

In the case of `Cc1cccn2c(=O)c3cc(C(=O)NC(C)c4ccccc4)c(=N)n(CCCn4ccnc4)c3nc12` (stereo unspecified), the inhibition was 48.6% (inactive).

As to `C=CC(=O)NC1CC2CCC1(C)C2(C)C` (stereo unspecified), the inhibition is 6.5% (inactive).

With `CC1(C)C2CCC1(C)C(Nc1ccccc1)C2` (stereo unspecified), the inhibition is 3.82% (inactive).

Regarding `Cc1onc(-c2c(F)cccc2Cl)c1C(=O)N1CCN(c2ncccn2)CC1`, the inhibition is 3.2% (inactive).

Consider `COc1cc(CNn2c(C)n[nH]c2=S)cc(Br)c1OCc1ccc(F)cc1`, for which the inhibition was 6.01% (inactive).

With `CCOc1ccc(N=C(/C(C(=O)C(=O)N2CCOCC2)=C(/O)c2ccccc2)c2ccccc2)cc1`, the inhibition is 70.8% (inactive).

For `CCOc1ccc(OCc2ccc(C(=O)N3CCOCC3)cc2)cc1`, the inhibition was -3.72% (inactive).

Turning to `O=C(c1ccccc1)c1cccs1`, the inhibition is 0.41% (inactive).

`Nc1ccc(C(=O)c2cccs2)cn1`: the inhibition was -5.69% (inactive).

With `COc1ccc(-c2csc(NC(CO)c3nc4ccccc4n3CCCO)n2)cc1` (stereo unspecified), the inhibition was 1.28% (inactive).

On to `O=C(Nc1ccccn1)c1cc2ccccc2o1`, for which the inhibition is 9.27% (inactive).

For the compound `Cc1ccc(-c2csc(NC(=O)c3ccc(C)o3)n2)cc1`, the inhibition is 10.4% (inactive).

Consider `Cc1cc(-c2csc(NC(=O)c3cc4ccccc4o3)n2)c(C)n1C`, for which the inhibition was -8.86% (inactive).

As to `Cc1ccc(C(=O)Nc2nc(-c3cccnc3)cs2)o1`, the inhibition was 7.51% (inactive).

Consider `CCCCn1nnnc1SCC(=O)N1CCOCC1`, for which the inhibition was -13.6% (inactive).

On to `Cc1[nH]nc2c1C(c1cccs1)C(C#N)=C(N)O2` (stereo unspecified), for which the inhibition was 8.65% (inactive).

`CC(O)[C@H]1CNC(=O)C(=O)N1CCC12CC3CC(CC(C3)C1)C2` (stereo partly specified): the inhibition is -0.53% (inactive).

Regarding `COc1ccc(OC)c(S(=O)(=O)Nc2ccc3oc4c(c3c2)C(=O)CCC4)c1`, the inhibition was -4.7% (inactive).

With `CC(=O)Oc1ccc2oc(C)c(C(=O)N3CCOCC3)c2c1`, the inhibition is -12.9% (inactive).

Regarding `COc1ccc(-n2c(O)c(C(C)=NCc3ccc4c(c3)OCO4)c(=O)[nH]c2=O)cc1`, the inhibition is 0.11% (inactive).

On to `CC(C)N(C(=O)CC1ON(C)C(=O)N1c1ccc(Cl)cc1)C(C)C` (stereo unspecified), for which the inhibition is -4.4% (inactive).

On to `CCOC(=O)C1=C(c2ccccc2)N=c2s/c(=C\c3cc(OC)c(OC)c(OC)c3)c(=O)n2C1c1cccs1` (stereo unspecified), for which the inhibition was -2.92% (inactive).

In the case of `CCOC(=O)C1=C(C)N=c2s/c(=C/c3ccccc3)c(=O)n2C1c1ccc(OC)c(OC)c1` (stereo unspecified), the inhibition is 1% (inactive).

Regarding `S=C(NCCc1ccccc1)Nc1ccccc1N1CCOCC1`, the inhibition is 0.99% (inactive).

As for `COc1ccc([N+](=O)[O-])cc1NC(=O)C(C)OC(=O)c1cccnc1Cl` (stereo unspecified), the inhibition is -2.19% (inactive).

For `CC1=C(C(=O)Nc2ccccn2)C(c2ccc(Cl)cc2)NC(=S)N1` (stereo unspecified), the inhibition was -5.44% (inactive).

Consider `CCOC(=O)c1cnc(Nc2nc3ccccc3o2)nc1CSc1ncccn1`, for which the inhibition was 0.18% (inactive).

Consider `CCOC(=O)c1cnc(Nc2nc3ccccc3o2)nc1CSC(=S)N(CC)CC`, for which the inhibition is -2.38% (inactive).

With `O=C1c2cc(O)cc(O)c2C(=O)c2c1cc(O)c([C@@H](CO)CCO)c2O`, the inhibition was -0.07% (inactive).

With `Cc1cc(NC(=O)CCCC(=O)N(c2ccccc2)C(C(=O)NC2CCCCC2)c2cccs2)no1` (stereo unspecified), the inhibition is -3.8% (inactive).

Take `Cc1ccc([N+](=O)[O-])cc1N(CC(=O)NC1CCCC1)S(C)(=O)=O`: the inhibition was 1.23% (inactive).

Consider `Cc1c(/C=N\NC(=O)C2COc3ccccc3O2)c2ccccc2n1C` (stereo unspecified), for which the inhibition is 10.6% (inactive).

On to `C#CCNC(=O)C1=C[C@@H](C2CC2)[C@H](CCCO)[C@@H](OCC)O1`, for which the inhibition was -9.56% (inactive).

Regarding `O=C(Nc1nnc(-c2ccncc2)o1)C1CCCCC1`, the inhibition is 0.18% (inactive).

Regarding `CC(=O)Nc1nnc(-c2ccc(Cl)s2)o1`, the inhibition was 2.92% (inactive).

With `O=C(Nc1nnc(-c2ccco2)o1)C1CCCCC1`, the inhibition is 3.01% (inactive).

As to `CCC(=O)Nc1nnc(-c2ccc(Cl)s2)o1`, the inhibition is 13.6% (inactive).

`Cc1cc(C(=O)COc2ccc(Cl)cc2Br)c(C)n1C`: the inhibition was -4.24% (inactive).

With `CCN(CC)C(=O)C1CCCN(c2ccc([N+](=O)[O-])cc2/C=N/NC(=O)c2ccccc2)C1` (stereo unspecified), the inhibition is 9.19% (inactive).

Take `Cc1ccc(CNC(=O)CCc2nc(-c3cccs3)no2)cc1`: the inhibition is 6.02% (inactive).

For the compound `CCN(CC)S(=O)(=O)c1ccc(NS(=O)(=O)CC23CCC(CC2=O)C3(C)C)cc1` (stereo unspecified), the inhibition is -3.32% (inactive).

Regarding `C=CCNC(=O)c1ccc(-n2cccc2)cc1`, the inhibition is 8.71% (inactive).

For the compound `O=C(Nc1ccc(F)cc1)N1CCC(c2nc3c(nnn3Cc3cccc(Cl)c3)c(=O)[nH]2)CC1`, the inhibition is 64.2% (inactive).

Consider `N#Cc1ccc(NC(=O)N2CCC(c3nc4c(nnn4Cc4cccc(Cl)c4)c(=O)[nH]3)CC2)cc1`, for which the inhibition was 69% (inactive).

In the case of `N/C(=N\OC(=O)CCc1ccccc1)c1ccccc1Cl`, the inhibition is 14.4% (inactive).

As to `COc1cc(CNC(C)(C)CO)cc(Br)c1OCc1ccc(Cl)cc1Cl`, the inhibition was 62.5% (inactive).

Take `COc1cc(CNC(C)(C)CO)cc(Br)c1OCc1ccc(Cl)cc1`: the inhibition is 9.24% (inactive).

Regarding `COC(=O)CCC(=O)OC1(C)C(=O)C2=CN(Cc3ccco3)C(c3ccc(OC)cc3)=CC2=C(Br)C1=O` (stereo unspecified), the inhibition was 1.66% (inactive).

With `CCC(=O)Nc1cccc(C(=O)Nc2nccs2)c1`, the inhibition is 2.64% (inactive).

With `O=C(COC(=O)c1ccccn1)Nc1nccs1`, the inhibition was -5.49% (inactive).

Turning to `CCCc1cc(C(=O)Nc2nnc(C)s2)cs1`, the inhibition was 1.88% (inactive).

For `Cc1cnc(NC(=O)c2sc3ccccc3c2Cl)s1`, the inhibition was 3.19% (inactive).

As for `O=C(Nc1ccncc1)c1sc2ccccc2c1Cl`, the inhibition is 2.92% (inactive).

As for `O=C(Nc1nccs1)c1cnccn1`, the inhibition was -1.5% (inactive).

Turning to `Cc1onc(-c2c(F)cccc2Cl)c1C(=O)Nc1nccs1`, the inhibition was 6.17% (inactive).

In the case of `COC(=O)c1nc(N)sc1-c1ccc(OC)cc1`, the inhibition is -1.47% (inactive).

As for `CCCS(=O)(=O)N1CCN(Cc2ccc([N+](=O)[O-])cc2)CC1`, the inhibition was 5.19% (inactive).
